POLI inh: qHTS for Inhibitors of Polymerase Iota | Pol iota fluorescent replication assay, 10 min | Potency, µM (top dose mostly 115 µM), most hits filed as inhibitors | hit rate 1% among 390,000 | AID 588590, 2011
Target sequence (Q9UNA4 whole entry, looked up): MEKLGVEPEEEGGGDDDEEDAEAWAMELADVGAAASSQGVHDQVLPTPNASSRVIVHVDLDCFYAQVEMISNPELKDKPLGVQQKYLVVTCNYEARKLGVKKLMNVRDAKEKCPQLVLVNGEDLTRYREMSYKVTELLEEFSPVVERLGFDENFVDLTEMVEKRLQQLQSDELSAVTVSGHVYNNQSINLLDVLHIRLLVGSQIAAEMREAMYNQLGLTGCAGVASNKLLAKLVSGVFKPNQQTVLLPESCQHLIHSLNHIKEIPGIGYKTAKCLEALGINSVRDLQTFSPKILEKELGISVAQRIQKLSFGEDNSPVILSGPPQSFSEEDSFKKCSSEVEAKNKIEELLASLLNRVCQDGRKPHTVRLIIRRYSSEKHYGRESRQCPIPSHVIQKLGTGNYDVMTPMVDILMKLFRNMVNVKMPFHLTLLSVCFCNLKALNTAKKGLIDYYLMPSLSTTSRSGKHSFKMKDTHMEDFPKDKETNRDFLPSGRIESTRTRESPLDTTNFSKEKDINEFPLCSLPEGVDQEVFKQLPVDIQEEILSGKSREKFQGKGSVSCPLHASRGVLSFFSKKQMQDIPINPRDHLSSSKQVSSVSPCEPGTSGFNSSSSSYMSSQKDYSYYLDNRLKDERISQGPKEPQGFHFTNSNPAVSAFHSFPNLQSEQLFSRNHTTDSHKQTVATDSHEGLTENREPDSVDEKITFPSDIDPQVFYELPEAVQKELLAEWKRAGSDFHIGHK
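Pol iota at 10 nM preincubated 15 min with compounds at room temperature; reaction started with fluorescent substrate, 50 nM final. Fluorescence read kinetically at 0 and 10 min; buffer-only wells as negative control.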
Pol beta inh: qHTS Assay for Inhibitors of DNA Polymerase Beta | Potency, µM (titrated, usually from 114 µM), most hits filed as inhibitors | hit rate 1.3% among 340,000 | P06746 | Pol beta primer extension/strand displacement, fluorescence kinetic
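Kinetic readout of DNA synthesis with strand displacement by Pol beta. Compound and 10 nM enzyme sit 15 min at room temperature; 50 nM substrate starts the reaction, read immediately and at 10 min.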
APE1 inh: qHTS Assay for Inhibitors of the Human Apurinic/apyrimidinic Endonuclease 1 (APE1); DNA repair nuclease/redox regulator APEX1 (Homo sapiens), P27695; recombinant APE1, TAMRA/BHQ-2 abasic DNA cleavage fluorescence; Potency, µM (top dose mostly 65.8 µM), most hits filed as inhibitors; hit rate 0.35% among 350,000; AID 2517, 2012; also: nearly all actives have a fitted effect of over 55% in size
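Incision of a quenched TAMRA/BHQ-2 THF abasic-site duplex (50 nM) by 0.75 nM APE1, after 15 min compound preincubation, measured as fluorescence increase over three 60 s reads. Values normalized to buffer, DMSO and NSC13755 control wells.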
Pol eta inh-1: qHTS for Inhibitors of Polymerase Eta; Potency, µM (doses to about 114 µM), usual class: inhibitors; hit rate 1.2% among 390,000; recombinant Pol eta, fluorescent DNA replication assay; DNA polymerase eta (Homo sapiens), Q9Y253
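Pol eta at 10 nM preincubated with compounds 15 min at room temperature; reaction started with fluorescent substrate (50 nM final) and read kinetically at 0 and 10 min.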
L3MBTL1 inh: qHTS Assay for the Inhibitors of L3MBTL1; Lethal(3)malignant brain tumor-like protein 1 (Homo sapiens), Q9Y468; AlphaScreen L3MBTL1–H3K9me1 peptide binding; Potency, µM (series often up to 57.1 µM), most hits filed as inhibitors; hit rate 0.66% among 230,000; AID 485360, 2010; also: nearly all actives have a fitted effect of over 60% in size
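L3MBTL1 (50 nM) pre-complexed 30 min with biotinylated H3(1-15)K9me1 peptide (75 nM), then compounds added for 30 min at room temperature; AlphaScreen streptavidin donor/nickel chelate acceptor beads (10 ug/mL final) read after 30 min dark incubation.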
Pol kappa inh-1: qHTS for Inhibitors of Polymerase Kappa | hit rate 0.53% among 400,000 | Potency, µM (highest dose often 107 µM), usual class: inhibitors | purified Pol kappa, fluorescent DNA synthesis assay, 10 min | DNA polymerase kappa (Homo sapiens), Q9UBT6
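Enzyme at 10 nM met test compounds for 15 min at room temperature. Substrate addition (50 nM final) began the reaction, which was monitored by fluorescence at 0 and 10 min.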
Pol kappa inh-2: qHTS for Inhibitors of Polymerase Kappa: Confirmatory Assay for Cherry-picked Compounds | hit rate 76% among 920 | Potency, µM, usual class: inhibitors | shares compounds with Pol eta inh-1 | purified Pol-kappa, fluorescent strand-displacement substrate
Pol eta inh-2: qHTS for Inhibitors of Polymerase Eta: Confirmatory Assay for Cherry-picked Compounds; Potency, µM, actives largely listed as inhibitors; hit rate 64% among 2,600; shares compounds with Pol eta inh-1; Pol eta primer extension, TAMRA/BHQ fluorescence, 10 min
Large screens that a line does not name were inactive (follow-up assays come after a bar, where shown). In the library only some 2.5% were active in any assay of this set; here they are far more common. Calls follow the shape of the dose curve; as a rule, active = well fitted curve in the direction sought with a large enough effect; inconclusive = small, poorly fitted or top-dose-only effect, or another doubt; inactive = no such curve, though single readings can be large; an effect the other way counts as inactive or inconclusive.

O=C(O)CSc1ccccc1C(=O)O	none (no result: L3MBTL1 inh)
CCCCNC(=O)c1ccc2nc(-c3ccco3)c(-c3ccco3)nc2c1	POLI inh inconclusive, Pol beta inh 20µM, Pol eta inh-1 14µM, L3MBTL1 inh 32µM, Pol kappa inh-1 8.9µM | Pol kappa inh-2 21 | Pol eta inh-2 inconclusive
Cc1ccc(OCC(=O)OCc2cc(=O)n3nc(-c4cccs4)sc3n2)cc1C	POLI inh inconclusive, Pol beta inh inconclusive (no result: APE1 inh, L3MBTL1 inh)
COc1ccc(C(=O)CCc2ccccc2)c(O)c1	none (no result: Pol beta inh, APE1 inh, L3MBTL1 inh)
O=C(O)c1ccc(N/N=C/C2=C(N3CCOCC3)C(=C\c3ccccc3)/CC2)cc1	POLI inh inconclusive, Pol beta inh inconclusive, APE1 inh inconclusive, Pol eta inh-1 50µM, L3MBTL1 inh inconclusive, Pol kappa inh-1 32µM | Pol eta inh-2 inconclusive
O=C(N/N=C/c1cc2cc3c(cc2nc1Cl)OCCO3)c1ccccc1O	Pol eta inh-1 inconclusive
COc1ccc(/C=C2\SC(=S)N(CCCC(=O)Nc3ccc(C(=O)O)cc3)C2=O)cc1OC	POLI inh 56.2µM, Pol beta inh inconclusive, APE1 inh inconclusive, Pol eta inh-1 inconclusive (no result: L3MBTL1 inh) | Pol kappa inh-2 42.3
Cc1cc(/C=c2\sc3nc4ccccc4n3c2=O)c(C)n1-c1ccc(C(=O)O)cc1	POLI inh 44.7µM, Pol beta inh 22.4µM, APE1 inh inconclusive, Pol eta inh-1 22.4µM | Pol eta inh-2 inconclusive
COc1cccc(C2Nc3c(F)cc(Br)cc3C3C=CCC32)c1OC (stereo not drawn)	none
Cc1ccc2c(c1)C1C=CCC1C(C(=O)NCCCN1CCOCC1)N2 (stereo not drawn)	none (no result: Pol beta inh, APE1 inh, L3MBTL1 inh)
N#Cc1c(C(=O)c2cccs2)no[n+]1[O-]	none (no result: POLI inh, Pol beta inh, APE1 inh, Pol eta inh-1, L3MBTL1 inh, Pol kappa inh-1) | Pol eta inh-2 inconclusive
CSCCC(C)N1CCC(Oc2ccc(C(=O)NCc3ccccn3)cc2)CC1 (stereo not drawn)	none (no result: POLI inh, Pol beta inh, APE1 inh, L3MBTL1 inh, Pol kappa inh-1)
COc1ccc(CCNS(=O)(=O)c2c(C)nc3sccn3c2=O)cc1OC	none (no result: APE1 inh, L3MBTL1 inh)
Cc1cc(C=C2C(=O)c3ccccc3C2=O)c(C)n1-c1ccccc1	none
CC1(C)Cc2c(C#N)c(N)n(-c3ccccc3)c(=S)c2CO1	none
N#Cc1c(-c2ccccc2)nc(SCC(=O)Nc2ccc(OC(F)(F)Cl)cc2)[nH]c1=O	Pol beta inh 22µM, Pol eta inh-1 inconclusive (no result: L3MBTL1 inh) | Pol kappa inh-2 inconclusive
C/C=C/COC(=O)c1[nH]c2c(c1C)C(=O)CC(c1ccco1)C2 (stereo not drawn)	POLI inh inconclusive, Pol beta inh 22.4µM, Pol eta inh-1 22.4µM, L3MBTL1 inh inconclusive, Pol kappa inh-1 79.4µM | Pol eta inh-2 inconclusive
Cc1cc(C=C2C(=O)c3ccccc3C2=O)c(C)n1-c1ccc(C(=O)O)cc1	POLI inh 35.5µM, Pol beta inh inconclusive, APE1 inh inconclusive, Pol eta inh-1 25.1µM, L3MBTL1 inh inconclusive, Pol kappa inh-1 inconclusive | Pol eta inh-2 inconclusive
Cc1ccc2cc(/C=N/NC(=O)c3ccccc3O)c(Cl)nc2c1	Pol eta inh-1 15.8µM | Pol eta inh-2 inconclusive
COc1cc2sc3cc(NCc4ccc5c(c4)OCO5)ccc3c(=O)c2cc1OC	none (no result: Pol beta inh)
Cc1ccc(NC(=O)C2Cc3ccccc3CN2C(=O)c2ccco2)cc1S(=O)(=O)N(C)C (stereo not drawn)	POLI inh inconclusive, Pol beta inh inconclusive (no result: L3MBTL1 inh)
COc1ccc(/C=C(\CC(=O)O)c2nc3ccccc3s2)cc1O	none (no result: L3MBTL1 inh)

Screening results as filed in PubChem BioAssay.
